Measurements: PubChem BioAssay (NCI)
The panel holds about 83,000 compounds, 20% with a hit somewhere; the sample as a whole holds those more often.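 Cell lines were cultured in 96-well plates, exposed to a single compound concentration, and assessed for percent growth 48 hours later.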 A number with no mark means an inactive call. The source made the active and inactive calls. The calls were made as follows: active = growth percent below 10; inactive = the rest.

Tests used:
Assay in all cases: NCI-60 one-dose screen, 48 h (100 = growth as untreated, 0 = no growth, -100 = all killed)
Details in all cases: 10 µM unless noted
SR leukemia = test system: SR leukemia
RPMI-8226 leukemia = test system: RPMI-8226 leukemia
OVCAR-8 ovarian = test system: OVCAR-8 ovarian
OVCAR-5 ovarian = test system: OVCAR-5 ovarian
OVCAR-4 ovarian = test system: OVCAR-4 ovarian
SK-OV-3 ovarian = test system: SK-OV-3 ovarian
IGROV1 ovarian = test system: IGROV1 ovarian
OVCAR-3 ovarian = test system: OVCAR-3 ovarian
HS 578T breast = test system: HS 578T breast
NCI/ADR-RES ovarian = test system: NCI/ADR-RES ovarian

Row | Compound | growth (SR leukemia) | growth (RPMI-8226 leukemia) | growth (OVCAR-8 ovarian) | growth (OVCAR-5 ovarian) | growth (OVCAR-4 ovarian) | growth (SK-OV-3 ovarian) | growth (IGROV1 ovarian) | growth (OVCAR-3 ovarian) | growth (HS 578T breast) | growth (NCI/ADR-RES ovarian)
1 | C=C(C)[C@@H]1CC[C@]2(C(N)=O)CC[C@]3(C)[C@H](CC[C@@H]4[C@@]5(C)CC[C@H](OCCC#N)C(C)(C)[C@@H]5CC[C@]43C)[C@@H]12 | 72.7% | 73.2% | 86.9% | 76.3% | 93.2% | 79.5% | 90% | 110% | 88.3% | 89%
2 | COCCn1cc(-c2csc(-c3c[nH]c4ccc(Br)cc34)n2)c2cccnc21 | 17% | 22.2% | 21.8% | 55.5% | 31.2% | 47.1% | 42.3% | 39% | 44.5% | 10.8%
3 | NC(=O)c1c(NC(=O)c2cccc(C(F)(F)F)c2)sc2c1CCC(=O)C2 | -13.2% (active) | -22.5% (active) | 13.6% | 12.8% | -92.2% (active) | 1.42% (active) | -6.14% (active) | -37.6% (active) | 9.53% (active) | -2.23% (active)
4 | CC1(C)CC[C@]2(CO)CC[C@]3(C)[C@H](CC[C@@H]4[C@@]5(C)CCCNC(C)(C)[C@@H]5CC[C@]43C)[C@H]2[C@H]1O | 10.5% | 31.4% | 95% | 92.8% | 89.7% | 92.5% | 82.3% | 94.3% | 83.5% | 93.1%
5 | CNC(=O)c1cc(Oc2cccc3nc(NC(=O)Nc4cc(C(F)(F)F)ccc4Cl)ccc23)ccn1 | 48.2% | 78.8% | 78% | 98.7% | -10.5% (active) | 115% | 108% | 95.4% | 76.4% | 93.8%
6 | COc1ccc(Cn2cc3c(c2-c2ccccc2)CCc2cnoc2-3)cc1 | 29.9% | -25.3% (active) | 19.9% | 26% | 54.7% | 21.9% | 21.7% | -11.5% (active) | 9.15% (active) | 4.47% (active)
7 | COc1cccc(NCc2nnc(Nc3ccc(Cl)cc3)c3ccccc23)c1 | -24.5% (active) | -28.1% (active) | 3.02% (active) | 8.44% (active) | 17.2% | -11.9% (active) | 1.51% (active) | -53.6% (active) | 0.542% (active) | -5.42% (active)
8 | N#Cc1cccc(C2C3=C(COC3=O)N(CCO)c3cc4c(cc32)OCO4)c1 (stereo not given) | 15.3% | 19.2% | 35.6% | 69.5% | 70.9% | 23% | 42.1% | 3.12% (active) | 20.2% | 57.3%
9 | N#Cc1cncc(-c2ccc3ncnc(Nc4cccc(Cl)c4)c3c2)c1 | 74.3% | 80.3% | 49.1% | 85% | 41.5% | 53.4% | 45.1% | 58% | 61.2% | 72.8%
10 | CCN1CCN(CC(=O)Nc2ccc(-c3cn4c(n3)sc3cc(Oc5ccnc(C(=O)NC)c5)ccc34)cc2)CC1 | -16.9% (active) | 59.2% | 92.4% | 91.2% | 87.5% | 44.8% | 84.8% | 88.8% | 94% | 89%
11 | CN(C)c1ccc(-c2nc(-c3ccccc3)c(-c3ccccc3)[nH]2)cc1 | 88.2% | 90% | 96.9% | 122% | 94% | 83.1% | 91.6% | 114% | 103% | 95%
12 | COc1ccc(/C=C2\COc3ccc(O)cc3C2=O)cc1 | 15.8% | -0.495% (active) | 95.3% | 102% | 104% | 128% | 99.6% | 114% | 104% | 98.5%
13 | CN(CCCNC(=O)CCOCCOCCOCCNC(=O)Cc1ccc2ccc3cccc4ccc1c2c34)CCCNc1cc(-c2ccc3ccccc3c2)nc2ccccc12 | -74.8% (active) | -48.9% (active) | -37.4% (active) | -86.4% (active) | -90.6% (active) | -96.8% (active) | -43.8% (active) | -92% (active) | -58.9% (active) | 8.51% (active)
14 | COc1ccc(C(=S)N2CCN(c3ccc(Cl)cc3)CC2)cc1 | 90.5% | 94% | 98.2% | 93.8% | 102% | 98.5% | 109% | 114% | 105% | 97.6%
15 | CC(C)(C)c1cc(Cl)c(O)c(CNCCO)c1 | 103% | 113% | 110% | 112% | 104% | 110% | 117% | 111% | 82.7% | 109%
16 | CC(=O)OC(c1ccccc1)C1CCOC1=O (stereo not given) | 122% | 111% | 104% | 86.8% | 88.3% | 106% | 102% | 102% | 111% | 97%
17 | COC(=O)CC[C@@H]1O[C@@H](c2ccc(F)cc2)[C@@H](O)[C@H]1O | 96.6% | 101% | 112% | 90.2% | 115% | 101% | 113% | 104% | 94.1% | 104%
18 | CC1C=CC(OC(=O)C(C)(O)CCC(O)(C(=O)OC2CC(O)C(C(C)C)CC2(C)O)C(C)C)(C(C)C)CC1 (stereo not given) | -24.7% [4.63 µM] (active) | -39.7% [4.63 µM] (active) | -9.1% [4.63 µM] (active) | -85.3% [4.63 µM] (active) | -90.5% [4.63 µM] (active) | -91.5% [4.63 µM] (active) | -70.6% [4.63 µM] (active) | -94.3% [4.63 µM] (active) | 22.4% [4.63 µM] | -9.57% [4.63 µM] (active)
19 | O=C(CCSc1nnc2n(Cc3ccccc3)c(=O)c3c4c(sc3n12)CCCC4)N1CCN(c2ccccc2)CC1 | 121% | 112% | 110% | 91.7% | 115% | 108% | 103% | 95.9% | 108% | 96.1%
20 | Cc1ccc(C)c(/C=C2\CN(C(=O)OC(C)(C)C)C/C(=C\c3cc(C)ccc3C)C2=O)c1 | 0.122% (active) | -24.4% (active) | 12.7% | 86.1% | 22% | 87.7% | 78.1% | 13.1% | 43.9% | 26.5%
21 | Cc1ccc2c(-n3nc(C#N)c(C#N)c3N)cc(=O)[nH]c2c1 | 90.5% | 101% | 85.9% | 99.2% | 89% | 74.5% | 64.1% | 91.2% | 107% | 110%
22 | Nc1[nH]n2cc(-c3ccc(F)cc3)nc2c1N=Nc1ccc(S(N)(=O)=O)cc1 | 66.5% | 73.2% | 79% | 90.7% | 80.9% | 73.9% | 61.9% | 78.7% | 66.8% | 105%
23 | O=C1c2ccccc2C(=O)C1c1ccc(Br)cc1 | 97.3% | 82.9% | 102% | 107% | 98.8% | 111% | 104% | 116% | 99.3% | 91.9%
24 | Cc1ccnc(Nc2ccc([N+](=O)[O-])c(NCCN3CCOCC3)n2)c1 | 9.97% (active) | 26.1% | 34.8% | 99.1% | 59.4% | 62.1% | 28.4% | 26.1% | 38.3% | 43.9%
25 | C=C1C(=O)O[C@H]2[C@H]1CC/C(CNC(=O)c1c[nH]c3ccc(F)cc13)=C\CC[C@@]1(C)O[C@@H]21 | -28.2% (active) | -20.8% (active) | -33.3% (active) | 19.6% | 49% | 81.7% | 41.7% | -36.7% (active) | 44% | 56.3%
26 | O=C(Nc1ccccc1[N+](=O)[O-])c1ccc(Cl)c(Cl)c1 | 92.3% | 90.1% | 95.5% | 111% | 81.4% | 94.9% | 87.2% | 97% | 87.8% | 87.2%
